Assay outcomes from PubChem BioAssay.
USP1-UAF1 inh = Inhibitors of USP1/UAF1: Primary Screen; Potency, µM (top dose mostly 57.1 µM), for inactives: top-dose activity change, negative = inhibition, hits mostly inhibitors; AID 743255, 2014; recombinant USP1/UAF1, Ub-Rhodamine cleavage fluorescence; hit rate 0.23% among 390,000; active = well fitted inhibition curve with a large enough effect; inconclusive = small, poorly fitted or top-dose-only effect; inactive = no such curve, though single readings can be large or run the other way; note: potency is the fitted concentration of half-maximal effect; % is set by controls: 0 for no effect and ±100 for the full control effect; nearly all actives have a fitted effect of over 60% in size
Target sequence (O94782 whole entry, looked up): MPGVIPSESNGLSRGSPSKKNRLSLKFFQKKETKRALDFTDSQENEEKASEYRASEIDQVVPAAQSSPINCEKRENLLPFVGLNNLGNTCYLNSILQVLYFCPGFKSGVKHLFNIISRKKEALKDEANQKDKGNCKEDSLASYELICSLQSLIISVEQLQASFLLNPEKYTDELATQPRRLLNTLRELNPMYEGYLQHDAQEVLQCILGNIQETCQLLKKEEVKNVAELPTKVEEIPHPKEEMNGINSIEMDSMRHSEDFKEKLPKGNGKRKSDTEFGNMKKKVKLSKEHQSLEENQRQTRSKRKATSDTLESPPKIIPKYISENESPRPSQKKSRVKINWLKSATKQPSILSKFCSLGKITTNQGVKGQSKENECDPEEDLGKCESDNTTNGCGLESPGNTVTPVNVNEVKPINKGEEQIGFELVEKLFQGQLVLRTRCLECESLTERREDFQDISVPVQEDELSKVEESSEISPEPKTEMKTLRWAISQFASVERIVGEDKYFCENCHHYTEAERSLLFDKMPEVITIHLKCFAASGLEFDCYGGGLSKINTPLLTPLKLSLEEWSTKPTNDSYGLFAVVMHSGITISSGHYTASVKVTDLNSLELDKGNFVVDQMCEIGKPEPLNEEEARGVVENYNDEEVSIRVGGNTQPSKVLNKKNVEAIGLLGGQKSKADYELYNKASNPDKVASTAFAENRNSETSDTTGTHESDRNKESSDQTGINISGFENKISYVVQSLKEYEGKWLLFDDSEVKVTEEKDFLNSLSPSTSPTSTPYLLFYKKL
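USP1/UAF1 complex (1 nM) preincubated 15 min at room temperature with compound, then Ub-Rho substrate (150 nM final) added. Kinetic fluorescence at 480/540 nm over 6 reads at 60 s intervals; 50 mM HEPES pH 7.8, 0.5 mM EDTA, 0.1 mg/ml BSA, 1 mM TCEP, 0.01% Tween-20.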
TRHR ag = qHTS for Small Molecule Agonists and Allosteric Enhancers of Human TRH Receptor: Primary Screen for Agonists. Thyrotropin-releasing hormone receptor (Homo sapiens), P34981. TRHR cells, calcium flux fluo-8, FDSS agonist mode. activation, % at 2 µM. hit rate 0.18% among 360,000. AID 493084, 2011; note: 0% is about no effect
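Agonist-mode FDSS calcium read (Ex 480/Em 530, 1 s cycles) in 1536-well TRHR cells with fluo-8 dye, after 10-cycle baseline and 23 nL compound addition; TRH at EC20 (10 nM final) added afterwards for the enhancer phase.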
D1 antagonist = Antagonist of Human D 1 Dopamine Receptor: qHTS | HEK293 TREx D1 cells, calcium flux, dopamine EC80; stronger effect = lower value | activity change, negative = inhibition, % at 10 µM | hit rate 3.2% among 360,000 | AID 504652, 2011; in the data active = activity change below about -30%; note: % is set by controls: 0 for no effect and ±100 for the full control effect
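Antagonism measured as reduced calcium response to an EC80 dopamine addition following 180 s compound pre-read; cells were inducible HEK293 Trex D1 plated overnight at 30 C, read kinetically at 1 cycle/sec.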
TRHR PAM = qHTS for Small Molecule Agonists and Allosteric Enhancers of Human TRH Receptor: Primary Screen for Enhancers; TRHR cells, fluo-8 calcium fluorescence, EC20 TRH enhancement; enhancement, % at 2 µM; hit rate 0.66% among 360,000; in the data active = enhancement above about 30%; note: 0% is about no effect
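TRHR-expressing cells loaded with fluo-8 calcium dye were read kinetically (ex 480/em 530) during compound addition, then stimulated with an EC20 of TRH (10 nM final). Enhancement of the Gq-mediated intracellular calcium response was scored.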
D1 potentiator = Potentiators of Human D1 Dopamine Receptor: qHTS | D(1A) dopamine receptor (Homo sapiens), P21728 | HEK293 TREx D1 cells, calcium flux, dopamine EC20 potentiation | potentiation, % at 10 µM | hit rate 0.036% among 360,000 | AID 504651, 2011; in the data active = potentiation above about 30%; note: 0% is about no effect
D1 agonist = Allosteric Agonists of the Human D1 Dopamine Receptor: qHTS. D(1A) dopamine receptor (Homo sapiens), P21728. HEK293 T-REx D1 cells, calcium flux, agonist mode. activation, % at 2 µM. hit rate 1% among 360,000; note: 0% is about no effect
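Tetracycline-induced HEK293 TREx D1 cells, force-coupled to calcium signalling, were dye-loaded with a no-wash calcium kit. Compound was pin-added after a 10 s baseline. Fluorescence was read kinetically at 1 cycle/s for 180 s, with calcium rises flagged as agonism.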
Starred values were filed as active, the others as inactive; ? = inconclusive; . = not tested or not shown. The list is not random: actives were taken first. Their share in the collection is about 4.4%. Cut-off read from the data, not from the text of the source, unless noted: active = activation above about 30%; inactive = the rest.

SMILES	USP1-UAF1 inh	TRHR ag	D1 antagonist	TRHR PAM	D1 potentiator	D1 agonist
Cc1ccc(NC(=S)NC2CC3CCC(C2)N3Cc2ccco2)cc1C (configuration not stated)	-10%	-1	-89*	3	-17	8
CCOC(=O)C1CCN(Cc2ccc(O)c3ncccc23)CC1	-15%	0	-42*	11	-1	0
Cc1ccc(NC(=O)CCN2C(=O)NC3(CCCC3)C2=O)cc1	-12%	0	40	0	-3	3
O=C(CSc1nc2c([nH]c3ccccc32)c(=O)n1-c1ccccc1)Nc1ccc(Cl)c(Cl)c1	0%	1	10	2	-2	0
COc1ccc(C2C(C(=O)N3CCN(c4ccccc4)CC3)c3ccccc3C(=O)N2C)cc1 (configuration not stated)	-10%	0	-41*	-7	-7	-2
CCN1C(=O)C(=O)c2cc(C)ccc21	-15%	.	.	.	.	.
Cc1ccc(C)c(NC(=O)CN(C)C(=O)c2ccc(-c3cccc(C(F)(F)F)c3)o2)c1	-12%	0	19	37*	-5	5
CC(C)(C)/C(O)=C(/C#N)c1nc2ccccc2[nH]1	-11%	1	3	-5	0	1
COc1ccc(/C=C2\SC(=O)N(CCNC(=O)C3CCN(S(=O)(=O)c4cccs4)CC3)C2=O)cc1	-5%	0	-35*	1	-6	6
CCn1ccc2cc(S(=O)(=O)N3CCCN(C(=O)Nc4ccc(C)cc4)CC3)ccc21	-25%	-1	9	-4	1	1
Cc1cccc(C(=O)OCc2cc(=O)n3nc(C4CCCCC4)sc3n2)c1	-22%	0	19	1	-3	0
COc1cccc(CN(C)C(=O)c2cc(S(=O)(=O)N3CCCCCC3)ccc2OC)c1	6%	0	1	-2	0	0
CN(C)c1ccc(CNC(=O)CN(C)S(=O)(=O)c2cccc3cccnc23)cc1	-19%	1	-66*	7	.	0
COc1ccc(C)cc1N(CC(=O)N1CCCCCC1)S(=O)(=O)c1ccccc1	-11%	0	24	-2	-6	0
O=C(O)COc1ccccc1/C=N/NC(=O)Cc1ccccc1	-27%	1	6	3	-2	1
O/N=C(/CCc1ccccc1)c1ccc2c(c1)OCCO2	1%	0	-41*	2	2	1
Cc1c(NC(=O)C23CC4CC(CC(C)(C4)C2)C3)c(=O)n(-c2ccccc2)n1C	-12%	0	14	-13	-9	3
COCCN1CN=C(Nc2nc3ccccc3o2)NC1	-11%	1	7	4	-1	3
C=CCn1c(SCC(=O)/C(C#N)=C(\C)N)nnc1C1CCCCC1	-1%	0	-75*	9	-8	2
O=C(COC(=O)c1cc(Cl)ccc1[N+](=O)[O-])NCc1ccc(Cl)cc1Cl	-15%	0	-11	39*	10	1
COCc1c(C(=O)N2CCN(CCOc3ccccc3)CC2)oc2ccccc12	-6%	0	-45*	-5	.	5
COc1ccc(CNC(=O)c2cc(-c3ccc(OC)c(OC)c3)nc3n[nH]c(-c4ccc(C)cc4)c23)cc1	-16%	1	-17	-1	-3	4
CCCN(CCC)C(=O)Cn1c(=O)n(-c2cccc(C)c2)c(=O)c2c1c1cc(OC)ccc1n2C	-26%	0	-1	-6	0	2
COc1cc(C(=O)NNC(=O)C2CC=CCC2C(=O)O)cc(OC)c1OC (configuration not stated)	-4%	0	-9	3	-4	3
